Assay outcomes as filed in PubChem BioAssay.
ELG1 genotoxic – qHTS screen for small molecules that induce genotoxicity in human embryonic kidney (HEK293T) cells expressing luciferase-tagged ELG1; 1.3% of 330,000 active; Potency, µM (top dose mostly 46 µM), without a hit: top-dose activity change, positive = activation, actives largely listed as activators; HEK293T ELG1-luciferase reporter, luminescence, 16 h; AID 504466, 2011; note: % of control where 0% means no effect; nearly all actives have a fitted effect of over 60% in size
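Luminescence read-out: rising ELG1-luciferase signal, reflecting elevated ELG1 protein under genetic stress, flags genotoxic compounds. Cells were treated for 16 hr at 37 °C before ONE-Glo detection.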
NPC1 promoter act – qHTS Assay for NPC1 Promoter Activators. Huh7 NPC1 promoter luciferase reporter, 24 h. 2.4% of 320,000 active. Potency, µM (series often up to 9.22 µM), for inactives: at the highest dose activation, usual class: activators; note: % of control where 0% means no effect; nearly all actives have a fitted effect of over 60% in size
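Cells: Huh7 expressing luciferase under the NPC1 promoter, 1500/well. Seeded 2 h, compound added, incubated 24 h at 37 °C. Luciferase reagent, 10 min ambient, then luminescence.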
FLuc counter – qHTS profiling assay for firefly luciferase inhibitor/activator using purifed enzyme and Km concentrations of substrates (counterscreen for miR-21 project) | Luciferin 4-monooxygenase (Photinus pyralis), P08659 | purified FLuc, Km substrates, luminescence inhibition | Potency, µM (series often up to 57.5 µM), for the others: at the highest dose activity change, negative = inhibition, most hits filed as inhibitors | 6.9% of 360,000 active;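 note: plate controls were vehicle for no effect and reference inhibitor for full effect; nearly all actives have a fitted effect of over 55% in size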
Target sequence (P08659 whole entry, looked up): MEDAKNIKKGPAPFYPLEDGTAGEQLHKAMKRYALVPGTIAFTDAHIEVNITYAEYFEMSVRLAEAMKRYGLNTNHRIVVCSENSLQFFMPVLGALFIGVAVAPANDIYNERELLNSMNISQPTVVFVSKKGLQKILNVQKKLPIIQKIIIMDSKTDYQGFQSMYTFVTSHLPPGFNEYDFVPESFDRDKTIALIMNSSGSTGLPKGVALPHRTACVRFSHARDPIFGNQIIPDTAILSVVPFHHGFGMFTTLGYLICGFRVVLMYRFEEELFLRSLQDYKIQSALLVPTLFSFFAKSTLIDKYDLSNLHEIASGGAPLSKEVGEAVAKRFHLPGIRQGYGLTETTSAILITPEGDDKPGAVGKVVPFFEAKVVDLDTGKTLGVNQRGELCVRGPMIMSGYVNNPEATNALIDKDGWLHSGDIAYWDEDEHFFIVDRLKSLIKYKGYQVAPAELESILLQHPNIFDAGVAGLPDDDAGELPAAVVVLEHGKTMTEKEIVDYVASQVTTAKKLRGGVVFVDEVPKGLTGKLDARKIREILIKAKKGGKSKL
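Biochemical qHTS of compounds, final roughly 60 µM downward over six points, against 10 nM purified firefly luciferase using Km concentrations of substrates (10 uM D-luciferin, 10 uM ATP) in Tris acetate pH 7.5 buffer; luminescence output.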
Rab9 prom act – qHTS Assay for Rab9 Promoter Activators | 2.8% of 320,000 active | Huh7 Rab9 promoter-luciferase reporter, luminescence, 24 h | Potency, µM (titrated, usually from 9.22 µM), inactives show at the top dose activation, negative = inhibition, actives largely listed as activators; note: % of control where 0% means no effect; nearly all actives have a fitted effect of over 60% in size
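Using Huh7 cells stably transfected with Rab9 promoter–luciferase, compounds were incubated 24 h at 37 °C, 5% CO2; luciferase luminescence was read 10 min after reagent addition.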
Luc counter – Counterscreen for Luciferase (Kinase-Glo TM) Inhibition. Luciferin 4-monooxygenase (Photuris pensylvanica), Q27757. Kinase-Glo luciferase, ATP luminescence, 8 min. Potency, µM (titrated, usually from 38.3 µM), inactives show top-dose activity change, negative = inhibition, usual class: inhibitors. 0.28% of 200,000 active; note: % is set by controls: 0 for no effect and ±100 for the full control effect; nearly all actives have a fitted effect of over 60% in size
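Inhibition of Kinase-Glo luciferase light generation was assessed at 10 uM ATP in pH 7.2 imidazole buffer, with luminescence measured after eight minutes at ambient temperature.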
SMN2 splice up – qHTS Assay for Enhancers of SMN2 Splice Variant Expression; Potency, µM (series often up to 46.1 µM), for inactives: at the highest dose activity change, positive = activation, usual class: activators; 2.8% of 210,000 active; HEK293 SMN2-luciferase splicing reporter, luminescence, 30-36 h; AID 1458, 2008; note: % of control where 0% means no effect; nearly all actives have a fitted effect of over 55% in size
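qHTS luciferase splicing reporter: luminescence rises when SMN2 exon 7 is included in transfected HEK293 cells. Compound exposure lasted 30-36 h at 37C, with 4.5 mM final sodium butyrate as control, followed by a ONE-Glo read.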
Active calls of the source: *; u = inconclusive; x = no result given; [ ] = remark or other dose. Only some compounds are listed: those with a hit (about 7.3% of all), similar ones and a draw of the others. Calls come from the whole dose curve; as a rule, active = well fitted curve in the direction sought with a large enough effect; inconclusive = small, poorly fitted or top-dose-only effect, or another doubt; inactive = no such curve, though single readings can be large; an effect the other way counts as inactive or inconclusive. Potency is the fitted concentration of half-maximal effect.

SMILES	ELG1 genotoxic	NPC1 promoter act	FLuc counter	Rab9 prom act	Luc counter	SMN2 splice up
N#C/C(=C\c1ccccn1)c1nc2ccccc2s1	u	2%	3.4µM*	u	-19%	15%
CC(C)c1cc(N2CCOCC2)n2ncc(-c3ccccc3)c2n1	2%	2%	-4%	2%	x	x
CC(C)c1ccc(/C=C/C(=O)NCCCc2ccccc2)cc1	1%	-2%	u	-3%	1%	-15%
CCN(C(=O)C1=COCCO1)c1nc2c(C)cccc2s1	21µM*	29%	15µM*	u	x	x
C/C(=N/NC(=O)c1ccc(C)s1)c1cccnc1	u	26%	19µM*	u	x	x
CC(C)Oc1ccccc1C1CC(=O)Nc2cc3c(cc21)OCCO3 (stereo unspecified)	-3%	-15%	0%	-20%	0%	-48%
O=C(Nc1cccc(Cl)c1)Nc1cccc(C(=O)O)c1	-2%	0.32µM*	0.48µM*	0.35µM*	x	x
COc1cccc(/C=N/Nc2nnc(C)n2N)c1O	-4%	9%	-13%	8%	x	x
CCCCOC(=O)CSc1nnc(-c2ccccc2)o1	x	x	-16%	x	x	x
Oc1ccc(N=Nc2n[nH]c(-c3ccccc3)n2)cc1	8.2µM*	1.6µM*	3.8µM*	1µM*	-16%	u
COC(=O)c1c(CSc2ccc(Cl)cc2)noc1C(=O)NCc1ccco1	-4%	-4%	-2%	2%	1%	-11%
Cc1cc(C=C2C(=O)c3ccccc3C2=O)c(C)n1-c1ccc(Cl)cc1	4.6µM*	8%	0.67µM*	3%	-14%	-60%
COc1cc(/C=C2\C(=O)NN(c3ccc(C)cc3)C2=O)cc([N+](=O)[O-])c1O	1%	0%	27µM*	-4%	-5%	-8%
Cc1cc(=O)[nH]c2n[nH]c(-c3ccccc3)c12	u	22%	u	7%	-10%	3%
COC(=O)c1ccc(C2OCC(C)(C)CO2)cc1	19%	u	27µM*	u	-2%	u
CS(=O)(=O)c1ccccc1-c1nc(-c2cc(C(F)(F)F)cc(C(F)(F)F)c2)no1	2%	-4%	1%	2%	1%	1%
CCCc1ccc(-c2cc(C(=O)N3CCN(c4ccccn4)CC3)c3ccccc3n2)cc1	u	u	0.11µM*	u	x	x
CN(C)c1ccc(C=Nc2ccc(N(C)C)cc2)cc1	u	0%	8.5µM*	20%	-10%	-62%
CC1=NN(c2cccc(C(=O)O)c2)C(=O)/C1=C\C=C\c1ccco1	u	10%	2.7µM*	13%	-4%	30%
CCN(CC)C(=O)CSc1nnc(SCc2ccc(Cl)cc2)s1	-7%	1%	19µM*	-7%	-3%	10%
COc1ccc2[nH]c3c(c2c1)CCN1C(=O)N([C@@H](C)C(=O)NCc2ccccc2OC)C(=O)[C@]31C	-6%	-4%	2%	-1%	x	x
Cc1ccc(N2CCN(c3ccc(NCc4nc5ccccc5n4C)cc3)CC2)cc1	0%	0%	-19%	2%	-3%	-25%
O=C1c2ccccc2-c2onc3c(Oc4ccccc4)cc(O)c1c23	u	9%	u	1%	-11%	11µM*
CS(=O)(=O)N(CC(=O)Nc1ccc2c(c1)OCO2)c1ccc(Cl)cc1	10%	26%	u	23%	0%	0%
CCOc1cccc(/C=C2\NC(=S)N(c3ccccc3)C2=O)c1O	12%	1%	5.4µM*	u	x	x
SMILES	ELG1 genotoxic	NPC1 promoter act	FLuc counter	Rab9 prom act	Luc counter	SMN2 splice up
Oc1ccc(-c2csc(Nc3ccccn3)n2)cc1	7.3µM*	2µM*	6.7µM*	3.2µM*	x	x
CCN(CC)S(=O)(=O)c1ccc(N=Nc2c(C)[nH]n(C(N)=S)c2=O)cc1	16%	u	8.5µM*	u	1%	u
Clc1ccc(CSc2nc3ccncc3[nH]2)cc1	2.9µM*	0.63µM*	4.8µM*	0.71µM*	u	11µM*
O=C(N/N=C/c1ccc2cccnc2c1)c1ccco1	2.1µM*	1.4µM*	6µM*	0.89µM*	x	x
CN1CCN(c2ccc(NC(=O)N3CCc4ccccc43)cc2)CC1	0.46µM*	0.32µM*	0.76µM*	0.11µM*	x	x
CC(C)c1ccc(S(=O)(=O)c2cnc(SCC(=O)Nc3ccc4c(c3)OCCO4)[nH]c2=O)cc1	x	x	11µM*	x	x	4%
CCc1ccc(CNC(=O)Cn2ccc3cc(S(=O)(=O)N4CCCCCC4)ccc32)cc1	x	x	-16%	x	x	x
Nc1nonc1-c1nc2ccccc2n1Cc1ccc(Br)cc1	x	x	-1%	x	x	8%
Cc1cc(=O)n2[nH]c(=O)c(N=Nc3ccccc3)c2[nH]1	9%	-1%	u	-2%	-10%	-4%
O=C(Nc1cccc(-c2nc3cccnc3s2)c1)c1ccc(Cl)nc1	-6%	15%	-16%	3%	x	x
Nc1nc(-c2ccccc2Br)cs1	-2%	-4%	-11%	0%	2%	20%
COc1cc(SC)ccc1C(=O)Nc1ccccc1	u	8%	6.7µM*	28%	-1%	u
O=C(N=Nc1c(O)[nH]c2ccccc12)c1cccs1	12%	u	2.1µM*	2.5µM*	u	11µM*
CC1CCc2sc(C(=O)NN)cc2C1 (stereo unspecified)	-4%	5%	u	7%	x	x
CCOc1ccc(N/C=C/C(=O)c2ccc(OC)cc2)c([N+](=O)[O-])c1	u	0.4µM*	0.85µM*	1.1µM*	u	-25%
Clc1ccc2c(c1)[C@H]1OCC[C@H]1[C@@H](c1ccco1)N2	u	u	4.8µM*	u	-14%	22µM*
COc1ccc(C2CC(c3ccc4ccccc4c3)=NN2C(=O)CN2CCC(C(N)=O)CC2)cc1 (stereo unspecified)	-11%	16%	u	u	-2%	-102%
CC12/C(=N/O)C3C4CC5C3/C(=N/O)C1C5C42 (stereo unspecified)	0%	1%	2%[2.3 µM]	-2%	6%	24%
COc1ccc(CNC(=O)C(C)n2nc(C)c3sc4ccccc4c3c2=O)cc1OC (stereo unspecified)	x	x	-2%	x	x	x
O=C(CN1C(=O)S/C(=C\c2ccccc2)C1=O)Nc1cc([N+](=O)[O-])ccc1O	-1%	3%	13µM*	11%	x	x
